Assay [1] has as its system Wnt5a (protein binding on small-molecule microarray). Briefly: small molecules binding Wnt5a protein – biophysical, small-molecule microarray, 635/667 nm fluorescence, primary screen (AID 1142).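 Also: fluorescence read at 667 nm with signal to noise per printed feature.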 To be noted: 635 nm fluorescence, higher = more signal.
Assay [2] in a line: ATP-based viability of Huh7 replicon cells – cell-based, CellTiter-Glo luminescence, basal, 48 h, cytotoxicity control for HCV replication inhibitor project, primary screen (AID 1143).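 Also: Huh7 hepatoma cells carrying a hepatitis C replication reporter with no stimulus; test concentration not given here.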 The conditions noted are these: higher = more signal, called active from +8 up or from −8 down.
Assay [3] can be described thus: Pseudomonas biofilm growth suppression – PAO1 strain, BacTiter-Glo luminescence, LB-PBS, primary screen (AID 1144). To be noted: P. aeruginosa PAO1 biofilm, 12 h, higher = more signal.
A short description of assay [4]: basal CRE-LacZ reporter activity in PC12 – cell-based, unstimulated, primary screen (AID 1145). To be noted: no forskolin, luminescence, 4.5 h, higher = more signal, called active from +8 up or from −8 down.
Assay [5] is described as follows: forskolin-driven CRE-LacZ activity in PC12 – cell-based, CRE-LacZ reporter, forskolin-stimulated, primary screen (AID 1146).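 Also: PC12 cells with 6xCRE LacZ reporter stimulated by forskolin 10 µM; beta-galactosidase reporter signal reflecting CREB driven transcription.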 To be noted: luminescence, 4.5 h, higher = more signal, called active from +8 up or from −8 down.
For assay [6], the target named is Streptavidin (Streptomyces avidinii) (UniProt P22629). In words: compounds binding control protein streptavidin – biophysical, small-molecule microarray, 635/667 nm fluorescence, artefact control for SMM compound annotation, primary screen (AID 1147).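 Also: signal reflects streptavidin binding to arrayed compounds as a control protein.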 The conditions noted are these: higher = more signal.
Sequence of Streptavidin (Streptomyces avidinii) (P22629 whole entry, looked up): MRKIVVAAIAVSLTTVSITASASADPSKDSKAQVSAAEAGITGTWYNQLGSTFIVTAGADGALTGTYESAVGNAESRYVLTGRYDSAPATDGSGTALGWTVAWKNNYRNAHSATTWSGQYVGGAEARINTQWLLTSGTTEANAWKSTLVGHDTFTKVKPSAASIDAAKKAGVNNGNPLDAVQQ
A short description of assay [7]: probe aInhba binding on compound microarray – biochemical, small-molecule microarray, 635/667 nm fluorescence, primary screen (AID 1148).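 Also: score merges 667nm spot fluorescence with signal-to-noise for antibody binding to printed compounds.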 To be noted: higher = more signal.
Assay [8] addresses Torsin-1A (Homo sapiens) (UniProt O14656). Briefly: TOR1A wild-type binding on microarray – cell lysate, small-molecule microarray, lysate, 635/667 nm, primary screen (AID 1149). The conditions noted are these: COS7 hTOR1A-WT lysate, 635 nm fluorescence, higher = more signal.
Assay [9] shares this target. In words: torsin A mutant lysate binding on microarrays – cell lysate, small-molecule microarray, COS7 lysate, 635/667 nm fluorescence, primary screen (AID 1150).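 Also: score pools 667 nm emission and signal to noise measuring lysate protein binding.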 To be noted: COS7 hTOR1A mutant lysate, 635 nm fluorescence, higher = more signal.
Assay [10] concerns Sonic hedgehog protein (Shh). Briefly: Sonic hedgehog microarray binding compounds – biochemical, small-molecule microarray, 635/667 nm fluorescence, primary screen (AID 1151).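 Also: Shh protein binding to compounds spotted on small-molecule microarray slides; score combines spot fluorescence intensity with signal-to-noise across triplicate slides.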 To be noted: 635 nm fluorescence, higher = more signal.

Activity calls are given as the source filed them. Unless noted, no rule for the calls is given here.

Sequence of Torsin-1A (Homo sapiens) (O14656 whole entry, looked up): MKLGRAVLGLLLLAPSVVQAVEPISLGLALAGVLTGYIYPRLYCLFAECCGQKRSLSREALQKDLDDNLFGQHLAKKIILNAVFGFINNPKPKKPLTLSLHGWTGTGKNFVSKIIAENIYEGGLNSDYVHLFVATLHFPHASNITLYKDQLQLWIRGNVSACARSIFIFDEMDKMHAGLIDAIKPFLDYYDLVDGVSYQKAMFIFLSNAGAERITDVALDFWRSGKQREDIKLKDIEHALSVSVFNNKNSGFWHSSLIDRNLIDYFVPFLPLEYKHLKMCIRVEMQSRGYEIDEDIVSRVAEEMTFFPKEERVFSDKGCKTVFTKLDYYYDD

Regarding `COc1ccc(C(O)C2C=CC3C(=O)N(c4ccccc4)C(=O)C3N2Nc2ccc(C(C)C)cc2)c2ccccc12` (stereo not given), the composite z-score in assay [1] is 0.295; in assay [6], 1.92; in [7] it was 0.216; in assay [8], 0.724; in assay [9] it was 1.01; in [10] it was -0.328. In addition, the z-score was 0.0927 (inactive) in [2], -1.88 (inactive) in assay [3], 0.632 (inactive) in [4] and -0.557 (inactive) in assay [5].

`C=CCC(OC(C)=O)[C@@H]1[C@@H](N(Cc2ccc(-c3cccc(C(F)(F)F)c3)o2)C(=O)c2cccc3ccccc23)c2cc(OCCCO)ccc2N1C(=O)Cc1ccc(OC)cc1` (stereo not given in full): the composite z-score in assay [1] was -0.307; in [6] it was -0.551; in [7] it was -0.102; in assay [8], -0.577; in assay [9], 0.264; in assay [10], 0.439. The z-score in assay [2] is -2.29 (inactive); in assay [3], 0.302 (inactive); in assay [4], -0.593 (inactive); in assay [5] it was 0.0843 (inactive).

Consider `COc1ccc(C#Cc2ccc3c(c2)[C@]2(C(=O)N3)[C@H](c3ccc(OCCO)cc3)N3[C@H](c4ccccc4)[C@H](c4ccccc4)OC(=O)[C@H]3[C@@H]2C(=O)N2CCc3cc(OC)c(OC)cc3C2)cc1`, for which the composite z-score in [1] was 1.04; in assay [6], 1.83; in assay [7], -0.308; in assay [8], 0.394; in assay [9], 0.722; in [10], 2.15. Besides, the z-score in assay [2] was -0.632 (inactive); in assay [3], -0.221 (inactive); in assay [4], 0.478 (inactive); in [5], 0.198 (inactive).

In the case of `O=C1C[C@@](C(=O)NCC(F)(F)F)(c2ccc([N+](=O)[O-])cc2)[C@@H](c2ccc(CO)cc2)N1CC12CC3CC(CC(C3)C1)C2`, the composite z-score in assay [1] was 0.988; in assay [6] it was 0.261; in assay [7], 0.216; in assay [8], 0.406; in assay [9], 0.397; in assay [10], 1.34. Also, the z-score in assay [2] is -5.79 (inactive); in assay [3], -0.542 (inactive); in assay [4] it was 0.324 (inactive); in assay [5], -1.01 (inactive).

On to `CCOC(=O)C1=CC[C@@H](c2ccccc2)N(S(=O)(=O)c2ccc(C)cc2)[C@H]1C=Cc1ccccc1`, for which the composite z-score in assay [1] was -0.109; in assay [6], 0.261; in [7] it was 0.0713; in [8], 0.0331; in [9], -0.0749; in assay [10] it was -0.723. In addition, the z-score was -2.35 (inactive) in [2], 0.17 (inactive) in assay [3], -0.0696 (inactive) in [4] and 0.521 (inactive) in assay [5].

Turning to `C=CCC(OC(C)=O)[C@@H]1[C@@H](N(Cc2cccc3ccccc23)C(=O)Cc2ccc(F)cc2)c2cc(OCCCO)ccc2N1C(=O)c1ccc(-c2ccccc2)cc1` (stereo not given in full), the composite z-score in [1] is 0.364; in assay [6] it was -0.153; in assay [7] it was 0.066; in assay [8] it was 0.143; in assay [9], 0.102; in [10] it was 0.246. Further, the z-score is -0.227 (inactive) in assay [2], -0.169 (inactive) in assay [3], 1.44 (inactive) in [4] and 0.429 (inactive) in assay [5].

In the case of `COCCOC(=O)N1C(=O)[C@@]2(c3ccccc31)[C@H](c1ccc(OCCO)cc1)N1[C@H](c3ccccc3)[C@H](c3ccccc3)OC(=O)[C@H]1[C@@H]2C(=O)N1CCCCCCC1`, the composite z-score in assay [1] turned out to be 2.44; in assay [6], 4.09; in [7] it was 2.11; in assay [8] it was 3.76; in assay [9], 3.68; in [10] it was 2.29. Also, the z-score in [2] is -2.59 (inactive); in [3], -0.302 (inactive); in assay [4] it was -0.329 (inactive); in assay [5], 3.39 (inactive).

Take `C#C[C@@H](CC)O[Si](C#CCCCC#N)(C(C)C)C(C)C`: the composite z-score in assay [1] was 0.162; in assay [6], -0.0686; in [7], -0.0762; in [8], 0.491; in assay [9] it was 1.69; in [10], 0.473. Moreover, the z-score in assay [2] is -0.667 (inactive); in assay [3] it was 0.132 (inactive); in assay [4], -0.868 (inactive); in assay [5], 4.95 (inactive).

For `COCCOC(=O)N1C(=O)[C@@]2(c3cc(C#CC4=CCCCC4)ccc31)[C@H](c1ccc(O)cc1)N1[C@H](c3ccccc3)[C@H](c3ccccc3)OC(=O)[C@H]1[C@@H]2C(=O)NC[C@H](O)c1ccccc1`, the composite z-score is 0.259 in assay [1]; 0.318 in [6]; 0.0227 in assay [7]; 0.184 in assay [8]; 1.29 in [9]; 1.27 in assay [10]. The z-score was -3.27 (inactive) in [2], -0.354 (inactive) in assay [3], -0.815 (inactive) in assay [4] and -0.369 (inactive) in assay [5].

`CO[C@H]1O[C@H](CO)[C@@H](OC(=O)Nc2cccc(F)c2)[C@H](OC(=O)Nc2ccccc2-c2ccccc2)[C@H]1OC(=O)Nc1ccccc1-c1ccccc1`: the composite z-score in [1] was found to be 0.828; in assay [6], 0.379; in assay [7], 0.208; in [8], 0.937; in [9], 0.663; in assay [10] it was 1.23. Also, the z-score in [2] was -5.99 (inactive); in assay [3], 0.0177 (inactive); in [4] it was 0.951 (inactive); in assay [5], -0.986 (inactive).

For `COC(=O)[C@@]1(Cc2ccc(F)cc2)[C@H]2c3cc(C(=O)N(C)C)n(Cc4ccc(O)c(OC)c4)c3C[C@H]2CN1C(=O)c1ccccc1`, the composite z-score was 0.128 in assay [1]; 0.575 in assay [6]; -0.108 in assay [7]; 0.198 in [8]; 0.484 in assay [9]; -0.556 in [10]. For the same compound, the z-score in [2] was -2.65 (inactive); in [3], -1.24 (inactive); in [4], 0.387 (inactive); in [5], 0.0711 (inactive).

Take `C=C[C@@H](C)[C@@H](OC(=O)Nc1ccc(SC)cc1)c1ccc(OCCO)cc1`: the composite z-score is 0.382 in assay [1]; 0.929 in assay [6]; -0.151 in assay [7]; 0.495 in assay [8]; 1.04 in assay [9]; 0.487 in [10]. Further, the z-score in [2] was -3.1 (inactive); in assay [3] it was -0.882 (inactive); in [4], 0.236 (inactive); in assay [5], -0.162 (inactive).

For the compound `O=C1O[C@H](c2ccccc2)[C@H](c2ccccc2)N2[C@H]1[C@@H](C(=O)O)[C@]1(C(=O)Nc3ccc(C#CC4(O)CCCCCC4)cc31)[C@H]2c1ccc(O)cc1`, the composite z-score was -0.243 in [1]; -0.467 in assay [6]; -0.152 in assay [7]; -0.449 in [8]; 0.198 in assay [9]; -0.335 in assay [10]. Besides, the z-score is -3.06 (inactive) in assay [2], -2.13 (inactive) in assay [3], -1.29 (inactive) in [4] and -1.14 (inactive) in [5].

Turning to `CC(C)C(=C=CC[C@@H](O)c1cccc(OCCO)c1)C[C@@H](O)c1ccccn1`, the composite z-score was 0.189 in [1]; -0.637 in [6]; -0.13 in assay [7]; -0.84 in assay [8]; 0.405 in assay [9]; 0.935 in [10]. Moreover, the z-score was -0.846 (inactive) in assay [2], -0.382 (inactive) in assay [3], 1.13 (inactive) in assay [4] and -0.039 (inactive) in [5].
